Laboratory results from PubChem BioAssay (Tox21).
Inconclusive results are not listed. A structure can be active in one record and inactive in another. Activity calls are given as the source filed them. Unless noted, the call rests on the fitted dose curve; in most records, active means well fitted curve in the direction sought with a large enough effect in the repeat runs; inconclusive means weak or mixed curves; inactive means no such curve, though single readings can be large; an effect the other way counts as inactive or inconclusive.

How the values were obtained:
[1] = molecular target: Aryl hydrocarbon receptor (Homo sapiens) (UniProt P35869); experiment: qHTS assay to identify small molecule that activate the aryl hydrocarbon receptor (AhR) signaling pathway (AID 743085); further: nearly all actives have a fitted effect of over 15% in size; further: potency means the concentration at half of the fitted maximal effect;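 on activation: HG2L7.5c1 human HepG2 liver cells with stably integrated DRE-driven firefly reporter; series mostly up to about 70 µM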
Method in brief: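 Steps: seed HepG2-AhR-luc cells; allow 5 h at 37C; pin-transfer test compound or vehicle; incubate 24 h at 37C; add viability dye (30 min, 37C) and read fluorescence; add luciferase substrate (30 min, RT) and read luminescence.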

[2] = qHTS assay to identify small molecule that activate the aryl hydrocarbon receptor (AhR) signaling pathway - cell viability counter screen (AID 743086); further: nearly all actives have a fitted effect of over 45% in size; further: potency means the concentration at half of the fitted maximal effect;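 on viability change, negative = cytotoxic: HepG2 liver cells carrying the AhR DRE luciferase reporter; series mostly up to about 70 µM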
Method in brief: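 Cytotoxicity counter screen: CellTiter-Fluor signal (30 min, 37 C) in 4000 HepG2 cells/well carrying the DRE-luciferase reporter, following 24 h compound exposure at 37 C.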

[3] = molecular target: Peroxisome proliferator-activated receptor gamma (Homo sapiens) (UniProt P37231); experiment: qHTS assay to identify small molecule agonists of the peroxisome proliferator-activated receptor gamma (PPARg) signaling pathway (AID 743094; active means well fitted activation curve with a large enough effect in the signal ratio in the repeat runs, not every such curve was filed as active; the % refers to the signal ratio)
Method in brief: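 Cell-based bla reporter, HEK293H background, PPARg-driven UAS. Pre-incubation 5 h, 37C, 5% CO2. Compound 17 h, 37C. Substrate 1 h RT; fluorescence.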

[4] = molecular target: Peroxisome proliferator-activated receptor gamma (Homo sapiens) (UniProt P37231); experiment: qHTS assay to identify small molecule antagonists of the peroxisome proliferator-activated receptor gamma (PPARg) signaling pathway (AID 743191; calls by dose curve; further: series mostly up to about 63 µM; nearly all actives have a fitted effect of over 30% in size)
Method in brief: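 Beta-lactamase reporter under UAS control in HEK293H PPARg-bla cells; compound treatment 17 h at 37C. Read-out: fluorescence intensity after 1 h room-temperature incubation with LiveBLAzer B/G FRET substrate.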

[5] = qHTS assay to identify small molecule antagonists of the peroxisome proliferator-activated receptor gamma (PPARg) signaling pathway - cell viability counter screen (AID 743194); further: nearly all actives have a fitted effect of over 55% in size
Method in brief: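 Viability was measured as CellTiter-Glo luminescence in GeneBLAzer PPARg UAS-bla HEK293H cells. These cells had been exposed 17 h at 37 C to compounds together with rosiglitazone at 50 nM final, with the beta-lactamase readout taken in the same wells.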

[6] = qHTS assay for small molecule agonists of the antioxidant response element (ARE) signaling pathway (AID 743202; active means well fitted activation curve with a large enough effect in the signal ratio in the repeat runs, not every such curve was filed as active; the % refers to the signal ratio)
Method in brief: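 Beta-lactamase reporter activity, read as fluorescence intensity, reflects ARE/Nrf2 pathway induction in HepG2 cells after 16 h compound exposure at 37 C; substrate loading was 2 h at room temperature.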

[7] = qHTS assay for small molecule agonists of the antioxidant response element (ARE) signaling pathway - cell viability counter screen (AID 743203; calls by dose curve; further: nearly all actives have a fitted effect of over 55% in size)
Method in brief: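 Measured in the same wells as the beta-lactamase ARE reporter, this read-out is CellTiter-Glo luminescence from HepG2 ARE-bla cells given compounds for 16 hrs.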

[8] = qHTS assay for small molecule activators of the heat shock response signaling pathway - cell viability counter screen (AID 743209); further: nearly all actives have a fitted effect of over 50% in size
Method in brief: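 Same-well multiplex: after 2.5 h room-temperature incubation with LiveBLAzer B/G substrate and fluorescence reading, CellTiter-Glo reagent was added to HSE-bla HeLa cells that had received compound for 5 h at 37 C; luminescence read after 30 min.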

[9] = qHTS assay to identify small molecule agonists of the peroxisome proliferator-activated receptor delta (PPARd) signaling pathway - cell viability counter screen (AID 743211); further: nearly all actives have a fitted effect of over 55% in size
Method in brief: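 Viability of GeneBLAzer PPARd UAS-bla HEK293H cells was assessed after 17 h compound incubation at 37C, using CellTiter-Glo reagent added after the reporter read and luminescence recorded 30 min later.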

[10] = molecular target: Peroxisome proliferator-activated receptor delta (Homo sapiens) (UniProt Q03181); experiment: qHTS assay to identify small molecule agonists of the peroxisome proliferator-activated receptor delta (PPARd) signaling pathway (AID 743212; calls by dose curve;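 further: HEK293H cells with PPARd UAS beta-lactamase reporter GeneBLAzer system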)
Method in brief: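 Steps: seed PPARd-bla HEK293H cells; incubate 5 h, 37 C, 5% CO2; add compounds in DMSO; incubate, 37 C; add LiveBLAzer B/G FRET substrate; hold 2 h at room temperature; measure fluorescence.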

[11] = qHTS assay to identify small molecule antagonists of the peroxisome proliferator-activated receptor delta (PPARd) signaling pathway - cell viability counter screen (AID 743213); further: nearly all actives have a fitted effect of over 50% in size
Method in brief: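 In this counter screen, HEK293H cells carrying a UAS-beta-lactamase reporter are co-treated with test compounds and 300 nM L165041 (final) for 17 h at 37 C; cell viability is quantified by CellTiter-Glo luminescence.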

[12] = molecular target: Peroxisome proliferator-activated receptor delta (Homo sapiens) (UniProt Q03181); experiment: qHTS assay to identify small molecule antagonists of the peroxisome proliferator-activated receptor delta (PPARd) signaling pathway (AID 743215; active means well fitted inhibition curve with a large enough effect in the signal ratio in the repeat runs, not every such curve was filed as active; the % refers to the signal ratio;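 further: cells stimulated with agonist L165041 at 300 nM final during compound exposure; series mostly up to about 62 µM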)
Method in brief: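 Fluorescence from cleaved LiveBLAzer B/G FRET substrate (2 h, room temperature) reports PPARd-driven beta-lactamase in HEK293H UAS-bla cells. Cells had been treated 17 h at 37 C with compound plus 300 nM final L165041.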

[13] = qHTS assay to identify small molecule agonists of the farnesoid-X-receptor (FXR) signaling pathway - cell viability counter screen (AID 743218); further: nearly all actives have a fitted effect of over 45% in size
Method in brief: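 Readout: CellTiter-Glo luminescence, 30 min RT, multiplexed after the FXR-bla FRET reading. HEK 293T FXR-UAS-bla cells received compound 5 h post-plating and were incubated 16 h at 37 C.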

[14] = qHTS assay to identify small molecule antagonists of the farnesoid-X-receptor (FXR) signaling pathway - cell viability counter screen (AID 743221; active means well fitted cell-killing curve with a large enough effect in the repeat runs, not every such curve was filed as active; further: nearly all actives have a fitted effect of over 50% in size)
Method in brief: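 Quantitative HTS of the Tox21 10K library run in parallel with the beta-lactamase reporter read. HEK 293T cells carrying a UAS-driven bla reporter got compound and 50 uM CDCA (final) for 16 h; ATP-based luminescence followed.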

[15] = molecular target: Vitamin D3 receptor (Homo sapiens) (UniProt P11473); experiment: qHTS assay to identify small molecule agonists of the vitamin D receptor (VDR) signaling pathway (AID 743222; calls by dose curve)
Method in brief: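 Following 4 h attachment at 37C, VDR-bla cells (2,000 per well) received DMSO-dissolved compounds or controls. After 16 h incubation, LiveBLAzer B/G FRET substrate was added and fluorescence read 2 h later at room temperature.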

[16] = molecular target: Vitamin D3 receptor (Homo sapiens) (UniProt P11473); experiment: qHTS assay to identify small molecule antagonists of the vitamin D receptor (VDR) signaling pathway (AID 743223; active means well fitted inhibition curve with a large enough effect in the signal ratio in the repeat runs, not every such curve was filed as active; the % refers to the signal ratio)
Method in brief: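 Fluorescence from LiveBLAzer B/G FRET substrate, read after 2 h at room temperature, reflects beta-lactamase reporter activity in VDR-bla cells treated 16 h at 37C with compounds and agonist 1alpha,25-dihydroxyvitamin D3 (3 nM final).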

[17] = molecular target: Bile acid receptor (Homo sapiens) (UniProt Q96RI1); experiment: qHTS assay to identify small molecule antagonists of the farnesoid-X-receptor (FXR) signaling pathway (AID 743217; active means well fitted inhibition curve with a large enough effect in the signal ratio in the repeat runs, not every such curve was filed as active; the % refers to the signal ratio)
Method in brief: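 FRET fluorescence after 2 h room-temperature LiveBLAzer loading gives the readout. Prior step: FXR-bla HEK 293T cells, seeded and incubated 5 h, received test compounds plus 50 uM final CDCA for 16 h at 37 °C.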

[18] = molecular target: Bile acid receptor (Homo sapiens) (UniProt Q96RI1); experiment: qHTS assay to identify small molecule agonists of the farnesoid-X-receptor (FXR) signaling pathway (AID 743220; active means well fitted activation curve with a large enough effect in the signal ratio in the repeat runs, not every such curve was filed as active; the % refers to the signal ratio)
Method in brief: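 FXR-UAS-bla HEK 293T cells carrying a UAS-driven beta-lactamase reporter were plated for 5 h at 37C/5% CO2, then exposed to DMSO-dissolved Tox21 10K compounds for 16 h at 37C. A LiveBLAzer B/G FRET substrate was loaded for 2 h at room temperature before fluorescence reading.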

[19] = qHTS assay for small molecule activators of the heat shock response signaling pathway (AID 743210; active means well fitted activation curve with a large enough effect in the signal ratio in the repeat runs, with a control signal flat, not every such curve was filed as active; the % refers to the signal ratio;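 further: HeLa cells with beta-lactamase reporter driven by heat shock elements; series mostly up to about 63 µM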)
Method in brief: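 Fluorescence from a cleaved B/G FRET substrate (2.5 h, room temp) reports HSE-driven beta-lactamase in HeLa cells treated 5 h at 37 C with DMSO-dissolved compounds.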

[20] = qHTS assay to identify small molecule agonists of the vitamin D receptor (VDR) signaling pathway - cell viability counter screen (AID 743224); further: series mostly up to about 63 µM; nearly all actives have a fitted effect of over 50% in size
Method in brief: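 In parallel with the bla FRET readout, cytotoxicity toward VDR-bla cells after 16 h compound exposure was assessed by CellTiter-Glo, with luminescence recorded after a 30 min room-temperature incubation.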
On the % scale 0 is the no-effect control and ±100 the full control effect.

Chain of Bile acid receptor (Homo sapiens) (Q96RI1 whole entry, looked up): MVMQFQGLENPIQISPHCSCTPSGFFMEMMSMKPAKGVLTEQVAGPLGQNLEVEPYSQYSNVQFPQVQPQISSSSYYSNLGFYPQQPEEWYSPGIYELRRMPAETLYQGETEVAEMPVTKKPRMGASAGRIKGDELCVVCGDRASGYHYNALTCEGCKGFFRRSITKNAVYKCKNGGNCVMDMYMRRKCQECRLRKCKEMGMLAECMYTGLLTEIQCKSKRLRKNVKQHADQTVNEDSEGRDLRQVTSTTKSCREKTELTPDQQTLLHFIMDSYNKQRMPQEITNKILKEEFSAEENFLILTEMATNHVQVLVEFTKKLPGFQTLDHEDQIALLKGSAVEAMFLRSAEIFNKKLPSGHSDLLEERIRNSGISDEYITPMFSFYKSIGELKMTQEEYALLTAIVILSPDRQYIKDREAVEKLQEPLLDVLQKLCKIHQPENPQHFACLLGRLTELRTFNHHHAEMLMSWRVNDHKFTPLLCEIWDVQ
Chain of Peroxisome proliferator-activated receptor delta (Homo sapiens) (Q03181 whole entry, looked up): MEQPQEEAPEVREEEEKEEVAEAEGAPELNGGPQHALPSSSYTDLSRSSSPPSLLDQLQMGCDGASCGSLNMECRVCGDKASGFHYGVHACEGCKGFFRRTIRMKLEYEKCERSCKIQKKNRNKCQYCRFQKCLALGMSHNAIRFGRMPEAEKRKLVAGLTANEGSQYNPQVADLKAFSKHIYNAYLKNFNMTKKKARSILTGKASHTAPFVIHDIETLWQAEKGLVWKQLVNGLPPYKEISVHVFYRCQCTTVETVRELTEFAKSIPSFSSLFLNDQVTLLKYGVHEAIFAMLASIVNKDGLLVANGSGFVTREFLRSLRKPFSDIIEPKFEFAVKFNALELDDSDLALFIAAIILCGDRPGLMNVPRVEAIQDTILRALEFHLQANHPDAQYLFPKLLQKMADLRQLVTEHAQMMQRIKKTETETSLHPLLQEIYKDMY
Chain of Vitamin D3 receptor (Homo sapiens) (P11473 whole entry, looked up): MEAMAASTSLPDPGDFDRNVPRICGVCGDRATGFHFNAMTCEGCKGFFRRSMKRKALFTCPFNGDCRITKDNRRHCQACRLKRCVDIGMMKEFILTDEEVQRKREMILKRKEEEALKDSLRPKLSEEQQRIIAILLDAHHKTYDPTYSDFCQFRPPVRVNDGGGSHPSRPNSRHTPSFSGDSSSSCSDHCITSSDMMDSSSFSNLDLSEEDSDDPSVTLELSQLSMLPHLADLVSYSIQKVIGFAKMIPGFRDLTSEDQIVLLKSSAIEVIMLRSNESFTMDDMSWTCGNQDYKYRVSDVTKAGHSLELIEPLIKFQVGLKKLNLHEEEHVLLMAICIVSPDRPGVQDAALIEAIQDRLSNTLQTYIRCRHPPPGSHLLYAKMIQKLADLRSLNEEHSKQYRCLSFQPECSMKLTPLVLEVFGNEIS
Chain of Peroxisome proliferator-activated receptor gamma (Homo sapiens) (P37231 whole entry, looked up): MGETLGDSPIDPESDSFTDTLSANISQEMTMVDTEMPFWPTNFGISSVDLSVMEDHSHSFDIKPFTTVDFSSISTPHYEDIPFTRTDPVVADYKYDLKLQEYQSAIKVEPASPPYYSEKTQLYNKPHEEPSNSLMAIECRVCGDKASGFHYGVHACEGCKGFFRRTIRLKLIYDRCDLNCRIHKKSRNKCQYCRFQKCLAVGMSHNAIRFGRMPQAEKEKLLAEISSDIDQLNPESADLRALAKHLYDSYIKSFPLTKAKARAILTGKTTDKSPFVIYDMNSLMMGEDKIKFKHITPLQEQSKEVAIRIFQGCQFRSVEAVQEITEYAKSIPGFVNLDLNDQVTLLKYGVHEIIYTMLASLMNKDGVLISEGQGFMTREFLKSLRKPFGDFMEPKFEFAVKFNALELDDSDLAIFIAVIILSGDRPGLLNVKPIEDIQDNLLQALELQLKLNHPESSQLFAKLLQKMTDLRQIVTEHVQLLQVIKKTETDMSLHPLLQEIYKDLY
Chain of Aryl hydrocarbon receptor (Homo sapiens) (P35869 whole entry, looked up): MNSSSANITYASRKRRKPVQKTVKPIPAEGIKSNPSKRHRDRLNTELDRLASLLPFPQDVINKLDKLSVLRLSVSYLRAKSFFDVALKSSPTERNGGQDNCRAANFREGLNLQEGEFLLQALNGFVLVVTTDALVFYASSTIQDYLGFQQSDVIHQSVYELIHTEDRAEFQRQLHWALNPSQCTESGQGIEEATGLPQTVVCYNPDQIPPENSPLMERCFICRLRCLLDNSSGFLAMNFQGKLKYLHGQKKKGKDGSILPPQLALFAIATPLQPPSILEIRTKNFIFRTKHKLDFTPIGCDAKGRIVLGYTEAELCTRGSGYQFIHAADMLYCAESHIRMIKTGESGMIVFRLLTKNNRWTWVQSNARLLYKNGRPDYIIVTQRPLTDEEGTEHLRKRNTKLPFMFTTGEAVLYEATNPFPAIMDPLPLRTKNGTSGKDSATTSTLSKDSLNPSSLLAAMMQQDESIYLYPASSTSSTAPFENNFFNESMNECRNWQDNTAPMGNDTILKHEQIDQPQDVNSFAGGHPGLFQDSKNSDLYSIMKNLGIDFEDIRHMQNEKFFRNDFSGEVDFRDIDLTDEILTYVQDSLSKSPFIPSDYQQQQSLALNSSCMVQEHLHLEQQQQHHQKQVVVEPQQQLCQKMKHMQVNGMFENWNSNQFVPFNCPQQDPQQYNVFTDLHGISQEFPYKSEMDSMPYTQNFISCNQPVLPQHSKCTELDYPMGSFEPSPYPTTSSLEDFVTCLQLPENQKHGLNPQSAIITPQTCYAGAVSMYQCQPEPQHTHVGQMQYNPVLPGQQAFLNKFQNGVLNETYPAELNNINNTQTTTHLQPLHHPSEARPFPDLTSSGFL

CC(O)COC(C)(C)C (configuration not stated)
inactive: Potency [1] | Potency [2] | Potency [3] | outcome [4] | outcome [5] | Potency [6] | outcome [7] | Potency [8] | outcome [9] | outcome [10] | outcome [11] | outcome [12] | outcome [13] | outcome [14] | outcome [15] | outcome [16]

O=S(=O)(O)c1ccc2c(N=Nc3ccc(S(=O)(=O)O)c4ccccc34)c(O)c(S(=O)(=O)O)cc2c1
active: Potency [2] 13.3 µM
inactive: Potency [1] | viability change, negative = cytotoxic [2] -5.27% [at 8.47 µM] | Potency [3] | ratio activity, negative = inhibition [4] -16.6% [at 5.95 µM] | activity change, negative = cytotoxicity [5] -3.57% [at 5.95 µM] | activation [6] 7.21% [at 8.36 µM] | viability change, negative = cytotoxic [7] -0.964% [at 8.36 µM] | activity change, negative = cytotoxicity [8] 0.481% [at 5.95 µM] | activity change, negative = cytotoxicity [9] 3.44% [at 5.95 µM] | activation [10] 0.0676% [at 5.95 µM] | ratio activity, negative = inhibition [12] 7.03% [at 6.26 µM] | activity change, negative = inhibition [17] -1.36% [at 5.95 µM] | viability change, negative = cytotoxic [13] 1.45% [at 5.95 µM] | activation [18] -0.449% [at 5.95 µM] | activity change, negative = cytotoxicity [14] -3.15% [at 5.95 µM] | activity change, negative = inhibition [16] 8.98% [at 6.95 µM]

Nc1nnnn1-c1ccccc1
inactive: Potency [1] | Potency [2] | Potency [3] | outcome [4] | outcome [5] | Potency [6] | outcome [7] | Potency [8] | outcome [19] | outcome [9] | outcome [10] | outcome [11] | outcome [12] | outcome [17] | outcome [18] | outcome [14] | outcome [15] | outcome [20]

NCCOCCN
inactive: Potency [1] | Potency [2] | Potency [3] | outcome [4] | outcome [5] | Potency [6] | outcome [7] | Potency [8] | outcome [9] | outcome [10] | outcome [11] | outcome [12] | outcome [13] | outcome [14] | outcome [16] | outcome [20]

CC/C(C)=N\O[Si](C)(O/N=C(\C)CC)O/N=C(\C)CC
inactive: Potency [2] | Potency [3] | outcome [4] | outcome [5] | Potency [6] | outcome [7] | Potency [8] | outcome [19] | outcome [9] | outcome [10] | outcome [11] | outcome [12] | outcome [17] | outcome [13] | outcome [18] | outcome [14] | outcome [15] | outcome [20]
active: Potency [1] 24.7 µM

Cc1c(Cl)cccc1Cl
inactive: Potency [1] | Potency [2] | Potency [3] | outcome [4] | outcome [5] | Potency [6] | outcome [7] | Potency [8] | outcome [19] | outcome [9] | outcome [14] | outcome [15] | outcome [16]

Cc1c(C(=O)c2c[nH]n(C)c2=O)ccc(S(C)(=O)=O)c1C1=NOCC1
inactive: Potency [1] | Potency [2] | Potency [3] | outcome [4] | outcome [5] | Potency [6] | outcome [7] | Potency [8] | outcome [19] | outcome [9] | outcome [10] | outcome [11] | outcome [13] | outcome [14] | outcome [15]

CCNC(=O)NCc1cccc(Cl)c1
inactive: Potency [1] | Potency [2] | Potency [3] | outcome [4] | outcome [5] | Potency [6] | outcome [7] | Potency [8] | outcome [19] | outcome [9] | outcome [10] | outcome [11] | outcome [12] | outcome [13] | outcome [18] | outcome [14] | outcome [15] | outcome [16]

CC(C)Nc1ccccc1
inactive: Potency [1] | Potency [2] | Potency [3] | outcome [4] | outcome [5] | Potency [6] | outcome [7] | Potency [8] | outcome [19] | outcome [9] | outcome [10] | outcome [11] | outcome [12] | outcome [13] | outcome [14] | outcome [15] | outcome [16] | outcome [20]

CCCSSCCC
inactive: Potency [1] | Potency [2] | Potency [3] | outcome [4] | outcome [5] | Potency [6] | outcome [7] | Potency [8] | outcome [9] | outcome [10] | outcome [11] | outcome [12] | outcome [13] | outcome [14] | outcome [16] | outcome [20]

CO[Si](CCCn1c(=O)n(CCC[Si](OC)(OC)OC)c(=O)n(CCC[Si](OC)(OC)OC)c1=O)(OC)OC
inactive: Potency [1] | Potency [2] | Potency [3] | outcome [4] | outcome [5] | Potency [6] | outcome [7] | Potency [8] | outcome [19] | outcome [9] | outcome [10] | outcome [11] | outcome [12] | outcome [13] | outcome [14] | outcome [15] | outcome [16] | outcome [20]

CCCCSCCCC
inactive: Potency [1] | Potency [2] | Potency [3] | outcome [4] | outcome [5] | Potency [6] | outcome [7] | Potency [8] | outcome [19] | outcome [9] | outcome [10] | outcome [11] | outcome [12] | outcome [13] | outcome [14] | outcome [20]

CC(C)Cn1cnc2c1c(=O)n(C)c(=O)n2C
inactive: Potency [1] | Potency [2] | Potency [3] | outcome [4] | outcome [5] | Potency [6] | outcome [7] | Potency [8] | outcome [19] | outcome [9] | outcome [10] | outcome [11] | outcome [12] | outcome [13] | outcome [18] | outcome [15] | outcome [20]

Cc1ncc([N+](=O)[O-])n1CC(C)O (configuration not stated)
inactive: Potency [1] | Potency [2] | Potency [3] | outcome [4] | outcome [5] | Potency [6] | outcome [7] | Potency [8] | outcome [19] | outcome [9] | outcome [10] | outcome [11] | outcome [12] | outcome [13] | outcome [14] | outcome [15] | outcome [20]

O=C(O)CSCC(=O)NC1CCSC1=O (configuration not stated)
inactive: Potency [1] | Potency [2] | Potency [3] | outcome [4] | outcome [5] | Potency [6] | outcome [7] | Potency [8] | outcome [19] | outcome [9] | outcome [10] | outcome [11] | outcome [12] | outcome [17] | outcome [13] | outcome [18] | outcome [14] | outcome [15]
